# Measured values published in the supplement of paper PMC8728848.
# Shown is part of a subset that was picked to be rich in the strongest signals.
# B1: Epa1-NP (Candida glabrata), Q6VBJ0 (protein)
# chain: MILNPALFLNKCVCIYTTLILLLLTNGGYATSSNDISLASKDPTTFPLGCSPDITTPKKGLSMELYSYDFRKKGSYPCWDAAYLDPNYPRTGYKSHRLLAKVDGVTGNINFYYHATKGCTPQLGHLPASYNYPKPLTMTNFTMLLYGYFRPKVTGFHTFTISADDLLFVNFGAGNAFDCCRRDSSADHFGNYQAYAIWGSKTAKDELTVHLDAGVYYPIRLFYNNREYDGALSFTFKTESNENTVSDFSEYFFSLDDTEEGCPGLISYDSSCASVKTSKIIGIDYHTETPNENLVPITKTIYHLGIPCTGTTTTPLCGSGFYDPLANKCVTINTSSTSSVTKTTSHTTSKEVSFHSSISSQKTLIPKSIPSPYGPIKSQSIPTEMETSSEISSSEYAFSDVISTPSHSPYTKKHSSLNSSSYTSTVIHSLTSYSISQGIFSTSLSEQNITSKSSTDKFSTATSMSNNITQSSIIISQFSTNNENYTTTSMHTSSDKISTETLNNSISTTTSILFSNSSTILKNNTTIISSDKDTHYHPVNPTIVCSTNKTEIICASITQPSISNSNNHWSSSVLKFNSTTVRSTLPSSAGSNETSINVPFSSSTESNTSTSSTSTSNSKMVRSTLPSSAGSNETSISVPFSSSTESNTSTSSTSTSNSKMVRSTLPSSAGSNETSINVPFSSSTESNTSTSSTSTSNSKTVRSTPFSSAGIIMTSLSQRNNKSASSYASSNSKCYNTADSCRKVHSTPSYLLTSSYTSEGVDYDCSLVSTKLKINDTNCVNNKHTTKSCLKTSVTTTIPTLEIKTARKSSSNTIGLHSYPTSSPNKSISSAPIIGYISSFKTIKTASPSYQTSDLTTITTITSLNNPGSTAVENTHESNDKSRKTSSNDISSKHSVIKETKDAVESSNKSHQTNTLKCSSIIIASSSHNSYESLGGTTLTLTLSKVYSPQNNDTLPFLEISEVNPSRTVLPESSKMMQYLTSTEERNKTARNTIATNIVSISTFHFEGEGNAIRMGYTQLLLMLIGIIVMNIGT
# How the values were obtained:
# Experiment in all cases: glycan array binding signal (z-score within array); higher = stronger binding
# Conditions in all cases: glycan notation: IUPAC condensed, linker removed
# [1] = molecular target: Fuc(a1-2)Gal(b1-3)GlcNAc(b1-3)Gal(b1-4)Glc
# Method in brief: (§1)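 From the Consortium for Functional Glycomics database, 3228 arrays were curated, keeping only those whose protein sequence was available. Binding is given as a within-array Z-score averaged across arrays sharing a protein sequence and across linkers. Negative Z-scores can be read as non-binding.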
# [2] = molecular target: Fuc(a1-2)Gal(b1-4)GlcNAc(b1-3)Gal(b1-4)GlcNAc(b1-2)Man(a1-3)[Fuc(a1-2)Gal(b1-4)GlcNAc(b1-3)Gal(b1-4)GlcNAc(b1-2)Man(a1-6)]Man(b1-4)GlcNAc(b1-4)GlcNAc
# Method in brief: as §1
# [3] = molecular target: Fuc(a1-2)Gal3S(b1-4)GlcNAc
# Method in brief: as §1
# [4] = molecular target: Fuc(a1-2)GlcNAc
# Method in brief: as §1
# [5] = molecular target: Fuc(a1-2)[Gal(a1-3)]Gal(b1-4)GlcNAc(b1-3)GalNAc
# Method in brief: as §1
# [6] = molecular target: Fuc(a1-2)[Gal(a1-3)]Gal(b1-4)GlcNAc(b1-3)[Fuc(a1-2)[Gal(a1-3)]Gal(b1-4)GlcNAc(b1-6)]GalNAc
# Method in brief: as §1
# [7] = molecular target: Fuc(a1-2)[GalNAc(a1-3)]Gal(b1-3)GlcNAc(b1-6)GalNAc
# Method in brief: as §1
# [8] = molecular target: Fuc(a1-2)[GalNAc(a1-3)]Gal(b1-4)[Fuc(a1-3)]GlcNAc
# Method in brief: as §1
# [9] = molecular target: Fuc(a1-2)[GalNAc(b1-3)]Gal
# Method in brief: as §1
# [10] = molecular target: Fuc(a1-3)[Gal3S(b1-4)]GlcNAc
# Method in brief: as §1
# [11] = molecular target: Fuc(a1-3)[GalNAc(b1-4)]GlcNAc
# Method in brief: as §1
# [12] = molecular target: Gal(a1-3)Gal(b1-4)[Fuc(a1-3)]GlcNAc(b1-2)Man(a1-3)[Gal(a1-3)Gal(b1-4)[Fuc(a1-3)]GlcNAc(b1-2)Man(a1-6)]Man(b1-4)GlcNAc(b1-4)GlcNAc
# Method in brief: as §1
# [13] = molecular target: Gal(a1-4)Gal(b1-4)Gal
# Method in brief: as §1
# [14] = molecular target: Gal(b1-2)Gal
# Method in brief: as §1
# [15] = molecular target: Gal(b1-3)Gal
# Method in brief: as §1
# [16] = molecular target: Gal(b1-3)Gal(b1-4)GlcNAc
# Method in brief: as §1
# [17] = molecular target: Gal(b1-3)GalNAc
# Method in brief: as §1
# [18] = molecular target: Gal(b1-3)GalNAc(b1-3)Gal
# Method in brief: as §1
# [19] = molecular target: Gal(b1-3)GalNAc(b1-3)Gal(b1-4)Glc
# Method in brief: as §1
# [20] = molecular target: Gal(b1-3)GalNAc(b1-4)Gal(b1-4)Glc
# Method in brief: as §1
# [21] = molecular target: Gal(b1-3)GalNAc(b1-4)[Neu5Ac(a2-3)]Gal(b1-4)Glc
# Method in brief: as §1
# [22] = molecular target: Gal(b1-3)[Neu5Ac(a2-6)]GalNAc
# Method in brief: as §1
# [23] = molecular target: Gal(b1-4)GlcNAc(b1-2)Man(a1-6)[Man(a1-3)]Man(b1-4)GlcNAc(b1-4)GlcNAc
# Method in brief: as §1
# [24] = molecular target: Gal(b1-4)GlcNAc(b1-3)Gal(b1-4)GlcNAc(b1-2)[Gal(b1-4)GlcNAc(b1-3)Gal(b1-4)GlcNAc(b1-6)]Man(a1-6)[Gal(b1-4)GlcNAc(b1-3)Gal(b1-4)GlcNAc(b1-2)Man(a1-3)]Man(b1-4)GlcNAc(b1-4)GlcNAc
# Method in brief: as §1
# [25] = molecular target: Gal(b1-4)GlcNAc(b1-3)Gal(b1-4)GlcNAc(b1-2)[Gal(b1-4)GlcNAc(b1-3)Gal(b1-4)GlcNAc(b1-6)]Man(a1-6)[Gal(b1-4)GlcNAc(b1-3)Gal(b1-4)GlcNAc(b1-2)Man(a1-3)]Man(b1-4)GlcNAc(b1-4)[Fuc(a1-6)]GlcNAc
# Method in brief: as §1
# [26] = molecular target: Gal(b1-4)GlcNAc(b1-3)Gal(b1-4)GlcNAc(b1-3)Gal(b1-4)GlcNAc(b1-2)[Gal(b1-4)GlcNAc(b1-3)Gal(b1-4)GlcNAc(b1-3)Gal(b1-4)GlcNAc(b1-6)]Man(a1-6)[Gal(b1-4)GlcNAc(b1-3)Gal(b1-4)GlcNAc(b1-3)Gal(b1-4)GlcNAc(b1-2)Man(a1-3)]Man(b1-4)GlcNAc(b1-4)[Fuc(a1-6)]GlcNAc
# Method in brief: as §1
# [27] = molecular target: Gal(b1-4)GlcNAc(b1-3)Gal(b1-4)GlcNAc(b1-3)Gal(b1-4)GlcNAc(b1-3)Gal(b1-4)GlcNAc(b1-3)Gal(b1-4)GlcNAc(b1-3)Gal(b1-4)GlcNAc(b1-2)Man(a1-3)[Gal(b1-4)GlcNAc(b1-3)Gal(b1-4)GlcNAc(b1-3)Gal(b1-4)GlcNAc(b1-3)Gal(b1-4)GlcNAc(b1-3)Gal(b1-4)GlcNAc(b1-3)Gal(b1-4)GlcNAc(b1-2)Man(a1-6)]Man(b1-4)GlcNAc(b1-4)GlcNAc
# Method in brief: as §1
# [28] = molecular target: Gal(b1-4)GlcNAc(b1-6)Gal(b1-4)GlcNAc
# Method in brief: as §1
# [29] = molecular target: Gal(b1-4)GlcNAc(b1-6)[Gal(b1-3)]GalNAc
# Method in brief: as §1
binder,measurement,setting,value
B1,glycan array binding signal (z-score),[1],-0.296
same,glycan array binding signal (z-score),[2],-0.277
same,glycan array binding signal (z-score),[3],-0.26
same,glycan array binding signal (z-score),[4],-0.542
same,glycan array binding signal (z-score),[5],-0.269
same,glycan array binding signal (z-score),[6],-0.281
same,glycan array binding signal (z-score),[7],-0.291
same,glycan array binding signal (z-score),[8],-0.283
same,glycan array binding signal (z-score),[9],-0.272
same,glycan array binding signal (z-score),[10],-0.341
same,glycan array binding signal (z-score),[11],-0.265
same,glycan array binding signal (z-score),[12],-0.174
same,glycan array binding signal (z-score),[13],0.374
same,glycan array binding signal (z-score),[14],0.199
same,glycan array binding signal (z-score),[15],2.9
same,glycan array binding signal (z-score),[16],5
same,glycan array binding signal (z-score),[17],2.56
same,glycan array binding signal (z-score),[18],2.91
same,glycan array binding signal (z-score),[19],1.31
same,glycan array binding signal (z-score),[20],8.65
same,glycan array binding signal (z-score),[21],2.27
same,glycan array binding signal (z-score),[22],5.06
same,glycan array binding signal (z-score),[23],-0.225
same,glycan array binding signal (z-score),[24],1.54
same,glycan array binding signal (z-score),[25],2.48
same,glycan array binding signal (z-score),[26],2.81
same,glycan array binding signal (z-score),[27],1.3
same,glycan array binding signal (z-score),[28],2.34
same,glycan array binding signal (z-score),[29],2.73
